Test systems include NCI-H23 lung; NCI-H226 lung; NCI-H322M lung; HOP-62 NSCLC; NCI-H460 lung; HOP-92 NSCLC; NCI-H522 lung; A549/ATCC NSCLC; 786-0 renal; COLO 205 colon; DU-145 prostate; K-562 leukemia; MALME-3M melanoma; MDA-MB-231 breast; SF-268 CNS; SF-295 CNS; SF-539 CNS; UACC-257 melanoma; M14 melanoma.
Common to all, as to experiment: NCI-60 one-dose screen, 48 h (100 = growth as untreated, 0 = no growth, -100 = all killed)
Details in all cases: 10 µM unless noted

Each structure is given as a SMILES string. About 83,000 compounds went through this panel and 20% of them were active in at least one assay; those are over-represented in the sample as a whole.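 Each cell line was grown in a 96-well plate and treated with one concentration of compound for 48 hours. Values below 10 were considered active.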 A number with no mark means an inactive call. Activity calls are given as the source filed them.

As for `Cc1ccc(C2CC(c3cccc(Nc4ccncc4)c3)=NN2c2cc(Cl)cc(Cl)c2)cc1` (configuration not stated), the growth with NCI-H23 lung was 61.1%; in the test on NCI-H226 lung, 86.3%; in the test with NCI-H322M lung, 73.7%; with HOP-62 NSCLC, 40.5%; in the test with NCI-H460 lung it was -73.4% (active); in the test on HOP-92 NSCLC, 57.7%. Further, the growth in the test on NCI-H522 lung is 21%; in the test with A549/ATCC NSCLC, 4.87% (active); in the test with 786-0 renal it was 51%; in the test with COLO 205 colon, -43.1% (active); with DU-145 prostate, 30.8%; with K-562 leukemia, 1.45% (active). Besides, the growth is 1.81% (active) with MALME-3M melanoma; 40.9% in the test with MDA-MB-231 breast; 82.8% with SF-268 CNS; -6.71% (active) in the test with SF-295 CNS; 78.1% in the test with SF-539 CNS; 76.2% with UACC-257 melanoma. Further, in the test on M14 melanoma, the growth was 2.02% (active).
In the case of `COc1cc(C2CC(c3cccc(Nc4ccncc4)c3)=NN2c2ccccc2)cc(OC)c1OC` (configuration not stated), the growth was 90% with NCI-H23 lung; 96% in the test with NCI-H226 lung; 80.1% with NCI-H322M lung; 59.6% in the test with HOP-62 NSCLC; 4.66% (active) in the test on NCI-H460 lung; 28.1% with HOP-92 NSCLC. For the same molecule, the growth with NCI-H522 lung was 77.3%; in the test with A549/ATCC NSCLC, 44.9%; in the test with 786-0 renal it was 69.1%; in the test on COLO 205 colon, -52.5% (active); in the test with DU-145 prostate, 45.4%; in the test with K-562 leukemia it was 0.38% (active). For the same molecule, the growth was -77.7% (active) in the test on MALME-3M melanoma; 63.4% with MDA-MB-231 breast; 64.7% with SF-268 CNS; 58.6% with SF-295 CNS; 76.9% in the test on SF-539 CNS; -13.8% (active) with UACC-257 melanoma. Further, the growth in the test with M14 melanoma is 58.9%.
Regarding `COc1ccc(CNC(=O)COc2ccc(/C=N/Nc3nc4ccccc4s3)cc2)cc1`, the growth with NCI-H23 lung was 33.9%; with NCI-H226 lung, 18%; in the test on NCI-H322M lung, 30.2%; in the test on HOP-62 NSCLC, 39.3%; with NCI-H460 lung it was -12.6% (active); in the test with HOP-92 NSCLC, -24.8% (active). For the same molecule, the growth in the test with NCI-H522 lung is 31.1%; with A549/ATCC NSCLC, 26.5%; with 786-0 renal, -6.47% (active); in the test with COLO 205 colon, 64%; with DU-145 prostate, -49.1% (active); in the test on K-562 leukemia, 34.8%. Further, the growth with MALME-3M melanoma was 24.1%; with MDA-MB-231 breast it was 10.2%; with SF-268 CNS, 19.9%; in the test on SF-295 CNS, 47.4%; with SF-539 CNS, 21.1%; with UACC-257 melanoma, 53.8%. Besides, in the test on M14 melanoma, the growth is 54%.
For `O=C(Nc1nc2ccc(C(=O)N3CCN(c4ccc(Cl)c(Cl)c4)CC3)cc2s1)c1ccc(NCCc2ccccc2)c([N+](=O)[O-])c1`, the growth with NCI-H23 lung is 93.3%; in the test with NCI-H226 lung, 87.8%; in the test on NCI-H322M lung, 95.5%; in the test on HOP-62 NSCLC, 96.6%; with NCI-H460 lung it was 110%; in the test on HOP-92 NSCLC, 91.7%. The growth was 75.9% in the test on NCI-H522 lung; 97.9% with A549/ATCC NSCLC; 107% in the test on 786-0 renal; 108% with COLO 205 colon; 101% in the test on DU-145 prostate; 84.2% with K-562 leukemia. The growth is 86.8% with MALME-3M melanoma; 86.2% in the test on MDA-MB-231 breast; 97% with SF-268 CNS; 96.4% in the test on SF-295 CNS; 101% with SF-539 CNS; 99.4% in the test on UACC-257 melanoma. Further, the growth with M14 melanoma is 98.5%.
Regarding `COc1c(Cl)cc(Cl)c2ccc(C=C3C(=O)N(C)C(=O)N(C)C3=O)nc12`, the growth with NCI-H23 lung was 104%; in the test with NCI-H226 lung, 100%; with NCI-H322M lung, 106%; with HOP-62 NSCLC, 37.3%; in the test with NCI-H460 lung it was 96.8%; with HOP-92 NSCLC, 119%. For the same molecule, the growth in the test with NCI-H522 lung was 92.2%; in the test on A549/ATCC NSCLC, 111%; in the test with 786-0 renal, 53.7%; in the test on COLO 205 colon, 110%; with DU-145 prostate, 108%; in the test with K-562 leukemia, 100%. Besides, the growth in the test with MALME-3M melanoma was 107%; in the test on MDA-MB-231 breast, 107%; in the test on SF-268 CNS, 97.3%; in the test on SF-295 CNS, 80.3%; in the test with SF-539 CNS, 98.6%; with UACC-257 melanoma it was 106%. Further, in the test on M14 melanoma, the growth is -15.7% (active).
Take `CCOC(=O)c1cnc2c(cnn2CC)c1NN=C(C)C`: the growth was 96.5% in the test with NCI-H23 lung; 86.6% with NCI-H226 lung; 94.6% with NCI-H322M lung; 76.6% in the test with HOP-62 NSCLC; 106% in the test with NCI-H460 lung; 73.9% in the test with HOP-92 NSCLC. Also, the growth in the test on NCI-H522 lung was 74.4%; in the test on A549/ATCC NSCLC, 96.2%; with 786-0 renal it was 86.5%; in the test with COLO 205 colon, 113%; in the test on DU-145 prostate it was 100%; in the test with K-562 leukemia, 62.9%. Besides, the growth in the test with MALME-3M melanoma was 99.7%; in the test with MDA-MB-231 breast, 91.6%; in the test with SF-268 CNS, 92.4%; with SF-295 CNS it was 96.1%; with SF-539 CNS it was 94.8%; with UACC-257 melanoma it was 113%. Further, the growth in the test on M14 melanoma is 106%.
For the molecule `COc1ccc(-c2nc(N/N=C/c3cccc(O)c3)nc(N3CCOCC3)c2C#N)cc1`, the growth is 99.5% in the test on NCI-H23 lung; 98.1% in the test with NCI-H226 lung; 95% in the test with NCI-H322M lung; 90.7% with HOP-62 NSCLC; 83.8% in the test on NCI-H460 lung; 47.7% in the test with HOP-92 NSCLC. For the same molecule, the growth was 79.1% with NCI-H522 lung; 81.7% in the test on A549/ATCC NSCLC; 44.1% with 786-0 renal; 74.1% with COLO 205 colon; 56% in the test on DU-145 prostate; 58.3% in the test with K-562 leukemia. Moreover, the growth was 65.9% with MALME-3M melanoma; 74.9% in the test on MDA-MB-231 breast; 78.8% with SF-268 CNS; 69.7% in the test with SF-295 CNS; 54.5% in the test on SF-539 CNS; 57.9% with UACC-257 melanoma. In the test on M14 melanoma, the growth was 57.5%.
`O=C1Nc2c(ccc(Cl)c2Cl)/C1=C/c1ccc(F)cc1`: the growth in the test with NCI-H23 lung was 87.2%; in the test with NCI-H226 lung, 84.8%; in the test with NCI-H322M lung, 93.9%; in the test with HOP-62 NSCLC, 89.3%; in the test on NCI-H460 lung it was 97.8%; in the test with HOP-92 NSCLC, 42.1%. Also, the growth in the test on NCI-H522 lung is 76.4%; in the test with A549/ATCC NSCLC it was 41.1%; in the test on 786-0 renal, 76.7%; in the test with COLO 205 colon, 97.7%; with DU-145 prostate it was 113%; in the test with K-562 leukemia it was 85%. Also, the growth was 105% in the test with MALME-3M melanoma; 83.6% with MDA-MB-231 breast; 88.8% with SF-268 CNS; 109% in the test with SF-295 CNS; 94.8% in the test on SF-539 CNS; 97.9% with UACC-257 melanoma. Moreover, in the test with M14 melanoma, the growth was 93.9%.

The values above are taken from PubChem BioAssay (NCI).
